# Measurements as given in the supplement of paper PMC11417369.
# ± gives the standard deviation of the averaged measurements. Over roughly 25,000 sequences, “ln(normalized median fluorescence intensity)” has its median near 8.9; the highest 2% begin near 10. Only a selection was taken, and the highest values are over-represented in it overall.
# Test system: PfAP2-LT AP2 domain (GST-tagged)
# Assay: gcPBM binding intensity (ln(normalized median fluorescence intensity)); higher = stronger DNA binding
# How it was run: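 GST-tagged P. falciparum DNA-binding domains produced in E. coli were incubated for 1 h on an Agilent 4 × 180k array of primer-extended double-stranded 36-bp intergenic genomic probes with negative controls. Binding intensity is the highest Masliner-normalised natural-log median intensity across replicate spots of either probe orientation, with bound protein detected by Alexa488 anti-GST antibody at 488 nm.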
row,Sequence,gcPBM binding intensity (ln)
1,TATATATATATATATACACACACACTAATAAAAAAA [CACACA_site8426],9.65 ± 0.057
2,TAATTATGTACTATTATACACACGTTTAATTGTAAA [CACACA_site206],8.74 ± 0.42
3,TATATATATAAACACACACACACATATATATATATT [CACACA_site8814],9.84 ± 0.014
4,ATAAATCAAAGGCACACACACAAAAAAAAAAAAAAA [CACACA_site160],9.62 ± 0.49
5,GGACTATACAGTTATACACACACATATATATATAAT [CACACA_site7991],9.6 ± 0.4
6,TCAAAGCACAGATACACACACATATATATATATATA [CACACA_site287],10.18 ± 0.014
7,AATAACCACAGACACACACACATATAAATATAAATA [CACACA_site7631],10 ± 0.46
8,CACATACACCCATACACACACATATATATTAAGATA [CACACA_site4459],9.57 ± 0.38
9,TAAATTATCTTTTTATGTACTTATTTTTATTATTTT [XGTACX_site3158],8.73 ± 0.55
10,TGATTTGTGCCGATTTGTACACATTTATATATATAT [XGTACX_site2154],9.13 ± 0.35
11,TACAAAAATGTAGTCACACATATGTATACTTTTATG [CACACA_site5607],8.85 ± 0.42
12,ATATAATGTGTAGGCCGTATTTACGTTTGGCAATCA [CACACA_negctrl_site1130],8.99 ± 0.56
13,ATATTAAACAAACACACACACATATATATATATATA [CACACA_site3383],10.2 ± 0.35
14,GTTACATACATATACACACACATATATATATATATA [CACACA_site901],10.2 ± 0.17
15,TTTATAAACAAATGAACACACAAACATATTTATATA [CACACA_site7478],8.86 ± 0.42
16,TATATATAATATTTTTCACACACCATTTCCTTAAAC [CACACA_site1341],9.04 ± 0.29
17,TTTTTCAGAAAAGAAACACACATATATATATTTATA [CACACA_site2372],8.56 ± 0.43
18,AATATGAATATCTATACACACACATATATATACACA [CACACA_site8459],9.45 ± 0.26
19,TATAATCCATAAGAAGCACACACATATATATATATT [CACACA_site8394],9.41 ± 0.3
20,AATATAAGAAAAATAACACACACATAAACATATATA [CACACA_site8899],9.54 ± 0.35
21,GTTATTGAAAAAATAGTGCAATATAACAAAGTAAAA,8.85 ± 0.48

row,Sequence,gcPBM binding intensity (ln)
1,AAAAAAAAAAGAAACACACACATATATATATAGAAT [CACACA_site1777],9.44 ± 0.39
2,CATATACATCCACATACACACATACACCCATACACA [CACACA_site5038],9.66 ± 0.28
3,AATAATAACAAATGAACACACATATATATGAGCAAA [CACACA_site2121],9.13 ± 0.41
4,CGATTTTTTAAGTTTGTGCACTTAAAAACTATAACA,8.53 ± 0.47
5,ATTTTTTATGGACAAAAGACCTCTGATGTAAATATA [CACACA_negctrl_site1081],8.38 ± 0.4
6,AATAATAAACACAATCAAATAAAATATGAAATATAA [GTGCAC_negctrl_site307],8.84 ± 0.49
7,ATACTTATGATAAATACACACTTGAAATTAAGGATT [CACACA_site4772],8.85 ± 0.37
8,AACAAAAATGAAAAAACACACATAACATATATAAAT [CACACA_site740],9.27 ± 0.41
9,GAATAATATGGACATACACACATATACATACATATA [CACACA_site2114],9.27 ± 0.39
10,TACTCAAAAATTAATTAGCATAATATATATAAAAAT [GTGCAC_negctrl_site613],8.49 ± 0.45
11,AAGAAAATAAAATAAAAAAAAAAATAAAAAAAATAA [TGCATGCA_negctrl_site516],8.37 ± 0.74
12,TACACCCATAGACACACACACACGCATAAAAAAAAA [CACACA_site8428],9.95 ± 0.55
13,TATTTATAAACATACGCACACATTAAAATATATATA [CACACA_site6051],9.02 ± 0.4
14,TAAATTAAAAGACACACACACAAAAAAAAAAAAAAA [CACACA_site7131],9.4 ± 0.44
15,AAAAAAAAAAGACACACACACATATAAATATAAATA [CACACA_site6899],9.81 ± 0.26
16,CTATATAATATGAGCACACATAAGATTTGGTGTTAT [CACACA_site744],8.93 ± 0.34
17,AGGACACATATATGCAAAAAAAAAAAAAAAAAAAAA [TGCATGCA_negctrl_site427],8.41 ± 0.59
18,TAAACATACCTATACACACACACACGCACACGCACA [CACACA_site6372],10.22 ± 0.042
19,GTTTATATTAAACAAACACACACATATATATATATA [CACACA_site8749],9.57 ± 0.18
20,AATAAGTATACACATACACACACACCCAAAAAAAAA [CACACA_site8034],10 ± 0.39
21,TATATATATATATAATGTACAAACTCCTTTATATAT [XGTACX_site4545],9.05 ± 0.2

row,Sequence,gcPBM binding intensity (ln)
1,TATTTATTAATATGTACACACATCAACCATATTAAC [CACACA_site7001],9.04 ± 0.29
2,ATATATAAAAAAGCTAGTACACAAAAATATATAATG [XGTACX_site3001],8.95 ± 0.54
3,CATACACCCATACATACACACATACATATATATATA [CACACA_site8591],9.62 ± 0.15
4,GTTCATCACATATACACATGCATATTCTAATATGTA [TGCATGCA_site809],8.95 ± 0.41
5,TATATCTCATAGTATACACACACACCCACCCACATA [CACACA_site8513],9.9 ± 0.23
6,TAATAATCCACAAGCACACACACACCCATATATATA [CACACA_site1267],9.96 ± 0.13
7,GTTTGGTGGTGTTTTGGTACGTACGGGGGTGTATGT [XGTACX_site1211],9.88 ± 0.16
8,AAAAAATCAAAACACACACACACACCCAAAAAAAAA [CACACA_site1444],10.2 ± 0.37
9,CAAGAAAAGAAACACACACACATATATATATATATA [CACACA_site3881],10.4 ± 0.28
10,AAAAAAAAAAAACACACACACACACCCATATACATA [CACACA_site2664],10.31 ± 0.085
11,CGAACAAACAAATAAACACACAAAAAAAAATATATA [CACACA_site1825],9.11 ± 0.5
12,TATATATATATATATACACACACACCCATATATATA [CACACA_site8812],9.85 ± 0.18
13,CACAGACACGGACACACACACACACCCAGACACATA [CACACA_site4357],10.1 ± 0.43
14,TTTAAATACAGACATACACACATACACGCACATATA [CACACA_site6400],9.49 ± 0.37
15,TATATATATAAACACACACACATATATATATATATA [CACACA_site4584],9.94 ± 0.14
16,AACAAATACAGACACACACACACACCCAAAAAAAAA [CACACA_site515],10.2 ± 0.26
17,ATAAAGCACACCGACACACACATATATATATATATA [CACACA_site1047],10.54 ± 0.099
18,AAAATATATGAAAACAGTACATATAAAAATTAAAAA [XGTACX_site2594],8.75 ± 0.64
19,TTCTTAATTTAAAATTGTACTTAAGTAATACTTATG [XGTACX_site3928],8.49 ± 0.57
